Assay [1] is described as follows: viability loss in pontine glioma line – cell-based, SU-DIPG-XVII, MIPE5.0, CellTiter-Glo, qHTS, dose response (AID 1347060).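 For AC50: cells exposed to compound for 48 hours before viability readout.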 As to conditions: CellTiter-Glo ATP luminescence. (In general: In ATP-based viability assays light output follows the ATP content of the culture.)
A short description of assay [2]: viability loss in pontine glioma line – cell-based, SU-DIPG-XIII, MIPE5.0, CellTiter-Glo, qHTS, dose response (AID 1347064; cut-off not given, nearly all actives have AC50 up to about 23 µM;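 for AC50: cells exposed to compound for 48 hours before the viability read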). The following applies: CellTiter-Glo ATP luminescence.
Assay [3] can be described thus: viability loss in pontine glioma line – cell-based, SU-DIPG-XXV, MIPE5.0, CellTiter-Glo, qHTS, dose response (AID 1347065).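 Note: cells exposed to compound for 48 hours before ATP readout.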 The following applies: CellTiter-Glo ATP luminescence.
A short description of assay [4]: JHH-DIPG-1 glioma cell viability, MIPE5.0 library, CellTiter-Glo luminescence, qHTS (AID 1347067).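 Note: cells exposed to compound for 48 hours before readout.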 The following applies: JHH-DIPG-1 glioma viability, CellTiter-Glo ATP luminescence.
A short description of assay [5]: growth inhibition of DIPG cells – cell-based, MIPE5.0 library, qHTS (AID 1347068; cut-off not given, nearly all actives have IC50 up to about 30 µM;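 for IC50: cells exposed to compound for 48 hours before viability readout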). The following applies: SU-DIPG-XXV viability. (qHTS replaces the single test concentration by a dilution series.)
The nature of assay [6]: viability loss in pontine glioma line – cell-based, SU-DIPG-XIII, MIPE4.0, CellTiter-Glo, qHTS, dose response (AID 1347061; cut-off not given, nearly all actives have AC50 up to about 37 µM;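 note: cells exposed to compound for 48 hours before readout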). As to conditions: CellTiter-Glo ATP luminescence.
Assay [7] is described as follows: viability loss in pontine glioma line – cell-based, JHH-DIPG-1, MIPE4.0, CellTiter-Glo, qHTS, dose response (AID 1347062; cut-off not given, nearly all actives have AC50 up to about 27 µM). As to conditions: JHH-DIPG-1 viability, CellTiter-Glo ATP luminescence.
Assay [8] in a line: viability loss with induced miR-34 in A549 – imaging, A549 dox-inducible miR-34, nuclei and caspase counts, primary screen (AID 1347080;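 active = compounds whose cell count with miR-34 switched on is under 0.7 times the count with it off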). The following applies: A549 miR-34 inducible, Hoechst nuclei count, 48 h.
Assay [9] can be described thus: MELAS cybrid and Rieske KO viability enhancers – cell-based, MELAS cybrids, Rieske KO mouse fibroblasts, CellTiter-Glo, primary screen (AID 1508586;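 active = mean z-score across replicates of 1.96 or higher in either the MELAS or the Rieske mutant cell line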;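 note: z relative to plate mean and SD of compound and empty wells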). As to conditions: low glucose.
The nature of assay [10]: growth inhibition of DIPG cells – cell-based, MIPE4.0 library, CellTiter-Glo luminescence, qHTS (AID 1347066; cut-off not given, nearly all actives have AC50 up to about 30 µM;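 note: cells exposed to compound for 48 hours before readout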). The following applies: SU-DIPG-VI viability, CellTiter-Glo ATP luminescence.

Results filed as inconclusive are left out. The source made the active and inactive calls. Unless noted, no cut-off is given here; in the data, nearly all actives have AC50 up to about 26 µM.

As a reminder, the AC50 is the midpoint of the concentration-response curve, whichever way the signal moves. The IC50 is the point on the concentration scale where inhibition reaches its midpoint.

For the compound `CN(C)c1cc2c(cc1Sc1nc3c(N)nccc3n1CCNCC(C)(C)C)OCO2`, the AC50 was 0.59 µM (active) in [1], 1.32 µM (active) in assay [2], 0.661 µM (active) in assay [3] and 1.32 µM (active) in assay [4]. In assay [5], the IC50 is 2.95 µM (active).

As for `COc1ccc2c(c1)CN(C)CC2c1ccc(Cl)c(Cl)c1` (stereo not drawn), the compound was classed as inactive in assay [6].

With `CC(N[C@H]1C[C@@H]1c1ccccc1)c1ccc2c(c1)OCCO2` (stereo partly drawn), the outcome in assay [1], in assay [7], in [2], in assay [3], in assay [4] and in assay [5] was inactive.

As for `Cn1c(/C=C/CO)c(CO)c2c1C(=O)C=C(N1CC1)C2=O`, the compound was classed as inactive in assay [1], in [3] and in assay [5].

Consider `CN1C(=O)[C@@H](NC(=O)[C@H](CCC(F)(F)F)[C@H](CCC(F)(F)F)C(N)=O)N=C(c2ccccc2)c2ccccc21`, for which the call in assay [1], in assay [2], in [3], in assay [4] and in assay [5] was inactive.

Turning to `CCOc1ccccc1-n1c(C(C)N2CCN(C(=O)COc3ccc(Cl)cc3)CC2)nc2ccccc2c1=O` (stereo not drawn), the AC50 in [1] is 16.6 µM (active); in assay [3], 18.6 µM (active). For the same compound, in [5], the IC50 was 18.6 µM (active). The fold change was 0.777 (inactive) in assay [8] (stronger effect = lower value, cell number ratio, induced over uninduced) and 0.61 in [8] (measured here: relative caspase fold change +Dox/-Dox). The cell count in [8] (measured here: total cells with miR-34 induction, stronger effect = lower value) amounted to 5130; in [8] (measured here: total cells without miR-34 induction) it was 6610. In addition, the z-score was 1.76 (inactive) in assay [9] (MELAS cybrid survival, CellTiter-Glo 48 h, stronger effect = higher value) and 1.03 in [9] (Rieske KO mouse fibroblast survival, CellTiter-Glo 72 h).

Take `O=C(O)CNC(=O)C1C(=O)N(C2CCCCC2)C(=O)N(C2CCCCC2)C1=O`: the AC50 in assay [1] was 20.9 µM (active). Moreover, the compound was called inactive in assay [2], in [3] and in assay [5].

Consider `COc1cc(C(=O)N2CC[C@@H](O)[C@@H](N)C2)cc2nc(-c3cc4ccccc4n3CC3CC3)n(C)c12`, for which the AC50 was 23.5 µM (active) in assay [1], 23.5 µM (active) in assay [2], 29.5 µM (active) in assay [3] and 23.5 µM (active) in assay [4].

On to `c1ccc2c(CN3CCNCC3)cccc2c1`, for which the result in assay [1], in assay [7], in assay [2], in assay [3], in assay [10] and in [4] was inactive.

The values above are taken from PubChem BioAssay.
